Several values for one entry are separate records, joined by “and”; a condition that tells them apart may be missing. Identical values can stand only once. Records with an inconclusive call do not appear. Where a call stands in place of a potency, no number is given. Activity calls are given as the source filed them. Calls follow the shape of the full dose curve.
Assay: qHTS assay for small molecules that induce genotoxicity in human embryonic kidney cells expressing luciferase-tagged ATAD5 - cell viability (AID 651634); also: nearly all actives have a fitted effect of over 25% in size
Details: HEK293T ATAD5-luc cells viability, CellTiter-Fluor, 15.5 h; series mostly up to 83.3 µM; activity, negative = cytotoxicity: at the top concentration
Description: National Center for Advancing Translational Sciences [NCATS]
NIH Chemical Genomics Center [NCGC]
U.S. Environmental Protection Agency [EPA]
National Institutes of Environmental Health Sciences [NIEHS]
National Toxicology Program [NTP]
U.S. Food and Drug Administration [FDA]
Enhanced Level of Genome Instability Gene 1 (ELG1; human ATAD5) protein levels increase in response to various types of DNA damage. Using a luciferase reporter-gene tagged with ElG1, a cell-based assay [developed by Kyungjae Myung, NHGRI, NIH] was used to measure the induction of ATAD5 in human embryonic kidney cells (HEK293T). So, increase in luciferase activity can be used to identify the compounds that cause genetic stress. In addition to genotoxicity, these cells were also used to test for cytotoxicity by measuring the protease activity within live cells.
Tox21 Assay Protocol Summary:
For cytotoxicity screening, 2,000 cells in 5 uL/well were dispensed into white, solid-bottom 1536-well plates using a Multidrop Combi (Thermo Scientific) dispenser. Following transfer of 23 nL compound or DMSO vehicle by a pin tool, the plates were incubated 15.5 hr at 37C and 5% CO2. 1 ul CellTiter-Fluor reagent (Promega, Madison, WI) was then added to each plate and following 30 min incubation at 37C, fluorescence intensity was quantified on a ViewLux CCD-based plate reader.
Potency is read from the fitted curve at half-maximal effect.

| SMILES | Potency | activity, negative = cytotoxicity |
| --- | --- | --- |
| OC1CCCCC1 | inactive | – |
| O=C1O[C@H]([C@H](O)CO)C(O)=C1O | inactive | – |
| CC(=O)OCCC(C)C | inactive | – |
| Cc1nnc(NS(=O)(=O)c2ccc(N)cc2)s1 | inactive | – |
| COc1c(Cl)ccc(Cl)c1C(=O)O | inactive | – |
| N#CCC(=O)O | inactive | – |
| NCCNCCNCCN | inactive | – |
| CC(=O)Nc1ccc(CC(=O)O)cc1 | inactive | – |
| O=C(c1ccccc1)c1ccc(O)c(O)c1O | – | -27.9% (inactive) |
| NC(=O)c1ncn([C@@H]2O[C@H](CO)[C@@H](O)[C@H]2O)n1 | inactive | – |
| C[n+]1ccn(CCO)c1 | inactive | – |
| CC(=O)OCc1ccc2c(c1)OCO2 | inactive | – |
| Cc1ccc(Cl)cc1 | inactive | – |
| O=C1CCCCCCCCCCC1 | inactive | – |
| O=c1n(CCCN2CCN(c3cccc(Cl)c3)CC2)nc2ccccn12 | inactive | – |
| CC(=O)c1nccs1 | inactive | – |
| Cc1ccc(C(C)C)cc1 | inactive | – |
| Cc1ccccc1C=O | inactive | – |
| Nc1cccc(N)n1 | inactive | – |
| CCCCC(=O)O | inactive | – |

| SMILES | Potency | activity, negative = cytotoxicity |
| --- | --- | --- |
| CN1Cc2c(N)cccc2C(c2ccccc2)C1 (stereo not given) | inactive | – |
| Clc1cccc(Cl)c1NC1=NCCN1 | inactive | – |
| O=C1OC(=O)c2c(Cl)c(Cl)c(Cl)c(Cl)c21 | inactive | – |
| CCCCCCC(=O)O | inactive | – |
| c1cnc2c(c1)ccc1cccnc12 | 6.92 µM (active) and 3.86 µM (active) and 7.7 µM (active) | – |
| O=[N+]([O-])c1cc(C(F)(F)F)ccc1Cl | inactive | – |
| Cc1ccc([N+](=O)[O-])cc1N | inactive | – |
| CC(=O)OC(C)(C)C1CC=C(C)CC1 (stereo not given) | inactive | – |
| O=C(Cl)c1ccc(C(=O)Cl)cc1 | inactive | – |
| CC(O)CNCC(C)O (stereo not given) | inactive | – |
| CCCCCCCCCCCCCC(=O)O | inactive | – |
| CCOC(=O)c1ccc(O)cc1 | inactive | – |
| NC(N)=S | inactive | – |
| CC(COCC(C)OC(=O)c1ccccc1)OC(=O)c1ccccc1 (stereo not given) | inactive | – |
| CC1(C)C(=O)N(Cl)C(=O)N1Cl | inactive | – |
| O=C1C(N(CO)C(=O)NCO)N(CO)C(=O)N1CO (stereo not given) | inactive | – |
| CCCCCCCCCCCC(=O)N(C)CC(=O)O | inactive | – |
| CCc1cccc(CC)c1N | inactive | – |
| CCN(CC)CCNC(=O)c1ccc(N)cc1 | inactive | – |
| CCCCCCCCO | inactive | – |

Source: PubChem BioAssay (Tox21)
